Source: PubChem BioAssay (Broad Institute)
A selection: hits, their analogues and other compounds. The true share with any hit is near 3.4%.
Wnt bcat act = Wnt/beta-catenin pathway activators, primary screen, cell-based, plate reader, single point; Wnt/beta-catenin reporter cell assay, activator; activation, % at 9.35 µM; hit rate 1.2% among 300,000; in the data active = activation above about 30%, passing the limit was not always enough; inconclusive = no clear call, values can overlap the other calls;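 also: 0% = neutral control wells and 100% = positive control wells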
MITF TRPM1 HTS = activators of MITF-driven TRPM1 promoter reporter, primary screen, cell-based, SK-MEL-5, luciferase, single point; hit rate 0.75% among 300,000; activation, % at 12.5 µM; SK-MEL-5 TRPM1-promoter luciferase, 24 h; % of positive control, neutral wells = 0; AID 588334, 2011;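 active = mean activation of at least 80% with every replicate also reaching 80%; inconclusive = mean reaches 80% but some replicate falls short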;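 also: 0% = neutral control wells and 100% = parthenolide positive control wells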
HIV Env fusion = inhibitors of HIV-1 Env-driven cell-cell fusion, primary screen, HeLa-JRFL effector, CEM21 target cells, luciferase. inhibition, % at 12.3 µM. hit rate 1.1% among 360,000. AID 651610, 2012;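 active = mean replicate inhibition score of at least 50 and every replicate individually at or above 50; inconclusive = only one of the two criteria met; inactive = mean below 50 and not all replicates reaching 50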;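 also: 0% = plate neutral controls and 100% = maraviroc near 300 nM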
esBAF inh = Bmi1 luciferase reporter increase in mESCs, primary screen, esBAF inhibitor project, mouse ES cells, Bmi1 luciferase knock-in, single point | 24 h; 100% = twice the neutral-well signal | reporter increase, % at 12.5 µM | hit rate 2% among 350,000 | AID 602393, 2012; in the data active = activation above about 40%; inconclusive = no clear call, values can overlap the other calls;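 also: 0% = median of the plate's neutral control wells and 100% = double that signal; a rise in the Bmi1 reporter signal indicates esBAF inhibition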
miR-122 sensor = miR-122 Renilla sensor signal increase in Huh7, primary screen, miR-122 inhibitor project, cell-based, single point, plate reader; Huh7 miR-122 Renilla luciferase sensor, 48 h; neutral wells = 0, positive control = 100; activation (reporter increase), % at 12.5 µM; hit rate 0.3% among 340,000;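 active = mean replicate activation score at least 90 and every replicate individually at or above 90; inconclusive = only one of the two criteria met; inactive = neither criterion met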;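 also: higher luciferase means less miR-122 activity so hits act as miR-122 inhibitors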
* = called active by the depositor; [ ] = remark or other dose.

For COCC(=O)Nc1ccc2c(c1)[C@@H]1C[C@H](CC(=O)NCCc3ccccc3)O[C@H](CO)[C@@H]1O2 the results were HIV Env fusion 9[16.7 µM], esBAF inh 1 and miR-122 sensor -2[16.7 µM].
Screening Cn1c(CSc2ccccc2)c(C#N)c2ccccc21 returned MITF TRPM1 HTS 76, HIV Env fusion -31, esBAF inh 63* and miR-122 sensor 0.
`C[C@H]1CN([C@@H](C)CO)C(=O)c2cc(C#Cc3ccccc3F)cnc2O[C@@H]1CN(C)C(=O)Cc1cccnc1` gave HIV Env fusion 10[16.7 µM] and esBAF inh 0.
O=C(Nc1ccc(C(F)(F)F)cc1)c1ccccc1Br was read as Wnt bcat act 6, MITF TRPM1 HTS 66, HIV Env fusion -5, esBAF inh 55* and miR-122 sensor 10.
O=C(O)c1cccc(NC(=S)NC(=O)c2ccc3ccccc3c2)c1 was read as Wnt bcat act 16, MITF TRPM1 HTS -38 and miR-122 sensor 2.
`Clc1cccc(CSc2ncnc3c2ncn3C2CCCCO2)c1` (stereo unspecified) gave Wnt bcat act 8, MITF TRPM1 HTS 75, HIV Env fusion -22 and esBAF inh 76*.
For Cn1c2ccccc2c2ncn(CCC3=CCCCC3)c(=O)c21 the results were HIV Env fusion -27, esBAF inh 74* and miR-122 sensor -7.
`O=C(COC(=O)c1ccccc1Cl)NC1CCCCCC1` gave Wnt bcat act -4, MITF TRPM1 HTS 56, esBAF inh 69* and miR-122 sensor -2.
Screening CC(=O)Nc1ccc2c(c1)C(=O)N(C)[C@H]1CC[C@H](CC(=O)NCc3ccccc3)O[C@@H]1CO2 returned HIV Env fusion 6[16.7 µM], esBAF inh -2 and miR-122 sensor 5[16.7 µM].
For CCNc1nc(N)c(C(=O)c2ccc(Cl)s2)s1 the results were Wnt bcat act 58*, HIV Env fusion inactive, esBAF inh 43* and miR-122 sensor -11.
Screening CCOc1ccc(C(O)(CCC(C)C)C(CN2CCOCC2)c2ccccc2)cc1 (stereo unspecified) returned Wnt bcat act -1, MITF TRPM1 HTS 5, HIV Env fusion 72* and esBAF inh -5.
`COCCCNC(=O)C[C@H]1C[C@@]2(C(=O)OC)C(=C[C@H](C(C)(C)C)O[C@@H]2C)N(CCc2ccc(OC)c(OC)c2)C1=O` gave Wnt bcat act -2 and HIV Env fusion -29.
`C[C@@H]1CN([C@@H](C)CO)S(=O)(=O)c2ccc(C#CCC3CCCC3)cc2O[C@H]1CN(C)C` gave HIV Env fusion 37[16.7 µM], esBAF inh 1 and miR-122 sensor -10[16.7 µM].
`CCc1nc2oc3cc(OC)ccc3c(=O)c2c(=O)n1-c1ccccc1` gave Wnt bcat act 13, MITF TRPM1 HTS 43, HIV Env fusion -332, esBAF inh 45* and miR-122 sensor 3.
COc1ccc(C)cc1NC(=O)c1cc2ccccc2o1 was read as MITF TRPM1 HTS 7, HIV Env fusion 3, esBAF inh 8 and miR-122 sensor 22.
`COc1ccc(C)cc1NC(=O)n1ncc2c(C)cccc21` gave Wnt bcat act 5, MITF TRPM1 HTS 6, HIV Env fusion -1, esBAF inh -4 and miR-122 sensor 2.
Screening C[C@H](CO)N1C[C@H](C)[C@H](CN(C)Cc2ccccc2)Oc2cc(-c3ccccc3)ccc2S1(=O)=O returned HIV Env fusion 79*[16.7 µM], esBAF inh 5 and miR-122 sensor -4[16.7 µM].
For O=C(Nc1cccc(S(=O)(=O)Nc2ccc(Cl)cc2)c1)c1ccccn1 the results were Wnt bcat act -1, MITF TRPM1 HTS -7, esBAF inh 0 and miR-122 sensor 129*.
`CCOC(=O)Cc1csc(NC(=O)c2ccc(C)cc2)n1` gave Wnt bcat act 2, MITF TRPM1 HTS 19 and HIV Env fusion 1.
Screening C[C@@H]1CN([C@@H](C)CO)S(=O)(=O)c2ccc(-c3ccc(F)cc3)cc2O[C@@H]1CN(C)C returned HIV Env fusion -10[16.7 µM], esBAF inh 0 and miR-122 sensor 1[16.7 µM].
C/C(Cl)=C/CSc1nn2c(=O)c3ccccc3nc2s1 was read as MITF TRPM1 HTS inconclusive and esBAF inh 34.
`COCC1CCN(C(=O)c2ccc3oc(CCCc4ccccc4)nc3c2)C1` (stereo unspecified) gave Wnt bcat act 19, MITF TRPM1 HTS 59, HIV Env fusion -11, esBAF inh 46* and miR-122 sensor 1.
`CCOc1ccc(N2C(=O)c3ccccc3C2=O)cc1` gave MITF TRPM1 HTS 7, HIV Env fusion -33, esBAF inh 43* and miR-122 sensor -5.
Screening O=[N+]([O-])c1ccc(CSc2nc3ccccc3o2)cc1 returned Wnt bcat act 25, MITF TRPM1 HTS 97*, HIV Env fusion -260 and miR-122 sensor -3.
For Cc1noc(C)c1CSCC(=O)Nc1nc(-c2ccc(F)c(F)c2)cs1 the results were Wnt bcat act -5, MITF TRPM1 HTS -17, HIV Env fusion 61* and esBAF inh 0.
Screening CO[C@@H]1CN(C)C(=O)c2ccc(NC(=O)c3ccccc3F)cc2OC[C@H](C)N(C(=O)c2ccccc2F)C[C@@H]1C returned esBAF inh 12 and miR-122 sensor 37[16.7 µM].
For CCOC(=O)c1ccc(N/C=C\C(=O)c2cccc(OC)c2)cc1 the results were MITF TRPM1 HTS 96*, HIV Env fusion -53 and miR-122 sensor 4.
`O=C(N/N=C/c1ccc(Cl)s1)C(O)c1ccccc1` (stereo unspecified) gave Wnt bcat act 2, MITF TRPM1 HTS 3, HIV Env fusion -30, esBAF inh 6 and miR-122 sensor 123*.
Cc1ccc(N(C(=O)CCCC(=O)Nc2ccccn2)C(C(=O)NC2CCCC2)c2ccc(O)cc2)cc1C (stereo unspecified) was read as Wnt bcat act 1, MITF TRPM1 HTS -9, HIV Env fusion 15, esBAF inh 1 and miR-122 sensor 6.
`Cc1ccc2c(c1)CCCN2C(=O)Nc1ccc2c(c1)OCO2` gave Wnt bcat act 29, HIV Env fusion -30, esBAF inh inconclusive and miR-122 sensor -1.
`CCOc1cccc(C(=O)NC(=S)Nc2ccccc2)c1` gave Wnt bcat act 5, MITF TRPM1 HTS 93* and HIV Env fusion -54.
Cc1cccc(Nc2nc(N)c([N+](=O)[O-])c(NCc3ccco3)n2)c1 was read as Wnt bcat act -4, MITF TRPM1 HTS -2, esBAF inh -60 and miR-122 sensor -19.
